Compound activity as filed in PubChem BioAssay.
Hsp70 act: switches on Hsp70 transcription; HeLa Hsp70 promoter luciferase reporter, luminescence; scaled: vehicle 0, proteasome-inhibitor control 100%; activation, % at 10 µM; hit rate 0.04% among 200,000;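 active = activation above the mean across all tested compounds plus 3 SD, cutoff set per campaign, cut at about 5.5% in these data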;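 also: 100% = MG132 at 30 µM as the positive control and 0% = DMSO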
NALP1 yeast inh: blocks the NALP1 inflammasome reconstituted in yeast; S. cerevisiae NALP1/ASC/caspase-1 growth, X-gal OD620, 72 h; hit rate 0.61% among 280,000; inhibition, % at 10 µM; in the data active = inhibition mostly above about 24%, no sharp cut-off; inactive = mostly below about 32%
HSP90 refold inh: HSP90 refolding inhibition in rabbit reticulocyte lysate; luciferase refolding luminescence, 3 h; AID 1789; hit rate 0.91% among 290,000; inhibition, % at 5.6 µM;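 active = inhibition above the screen-wide mean plus 3 SD, computed separately per campaign, cut at about 16% in these data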;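 also: 0% = DMSO wells and 100% = 60 µM geldanamycin wells; inhibitors lower the luminescence because luciferase stays unfolded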
HSF1 activator: increases HSF-1 driven luciferase reporter signal; hit rate 1.7% among 300,000; activation, % at 9 µM; NIH3T3-HGL HSF-1 luciferase reporter, MG132, 8 h; 100% = twice DMSO control signal;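 active = mean replicate activation of at least 50% with a set share of replicates each reaching 50%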;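 also: 0% = median of the neutral control wells and 100% = twice that signal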
HSF1 inh: HSF1 inhibition; NIH3T3-HGL HSE-luciferase, MG132-induced, luminescence 8 h; hits give low values; activity change, negative = inhibition, % at 7.5 µM (by protocol); hit rate 0.77% among 300,000;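 active = more than half of replicate wells show activity change below -50%, luminescence cut by over half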;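 also: luciferase reports HSF-1 transcriptional activity via heat shock element; 0% = median of DMSO wells and -100% = zero luminescence signal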
p-CIP stab down: p/CIP protein destabilization; F442A p/CIP-EGFP cells, EGFP fluorescence, 16 h; decrease of EGFP signal, % at 10 µM; hit rate 0.01% among 290,000;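 active = EGFP signal decrease of at least 30% at 10 µM or well 3 SD below plate mean, unless failing retest; inactive = the rest, including hits failing retest or dose response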
Target sequence (Q05BA5 1-1403): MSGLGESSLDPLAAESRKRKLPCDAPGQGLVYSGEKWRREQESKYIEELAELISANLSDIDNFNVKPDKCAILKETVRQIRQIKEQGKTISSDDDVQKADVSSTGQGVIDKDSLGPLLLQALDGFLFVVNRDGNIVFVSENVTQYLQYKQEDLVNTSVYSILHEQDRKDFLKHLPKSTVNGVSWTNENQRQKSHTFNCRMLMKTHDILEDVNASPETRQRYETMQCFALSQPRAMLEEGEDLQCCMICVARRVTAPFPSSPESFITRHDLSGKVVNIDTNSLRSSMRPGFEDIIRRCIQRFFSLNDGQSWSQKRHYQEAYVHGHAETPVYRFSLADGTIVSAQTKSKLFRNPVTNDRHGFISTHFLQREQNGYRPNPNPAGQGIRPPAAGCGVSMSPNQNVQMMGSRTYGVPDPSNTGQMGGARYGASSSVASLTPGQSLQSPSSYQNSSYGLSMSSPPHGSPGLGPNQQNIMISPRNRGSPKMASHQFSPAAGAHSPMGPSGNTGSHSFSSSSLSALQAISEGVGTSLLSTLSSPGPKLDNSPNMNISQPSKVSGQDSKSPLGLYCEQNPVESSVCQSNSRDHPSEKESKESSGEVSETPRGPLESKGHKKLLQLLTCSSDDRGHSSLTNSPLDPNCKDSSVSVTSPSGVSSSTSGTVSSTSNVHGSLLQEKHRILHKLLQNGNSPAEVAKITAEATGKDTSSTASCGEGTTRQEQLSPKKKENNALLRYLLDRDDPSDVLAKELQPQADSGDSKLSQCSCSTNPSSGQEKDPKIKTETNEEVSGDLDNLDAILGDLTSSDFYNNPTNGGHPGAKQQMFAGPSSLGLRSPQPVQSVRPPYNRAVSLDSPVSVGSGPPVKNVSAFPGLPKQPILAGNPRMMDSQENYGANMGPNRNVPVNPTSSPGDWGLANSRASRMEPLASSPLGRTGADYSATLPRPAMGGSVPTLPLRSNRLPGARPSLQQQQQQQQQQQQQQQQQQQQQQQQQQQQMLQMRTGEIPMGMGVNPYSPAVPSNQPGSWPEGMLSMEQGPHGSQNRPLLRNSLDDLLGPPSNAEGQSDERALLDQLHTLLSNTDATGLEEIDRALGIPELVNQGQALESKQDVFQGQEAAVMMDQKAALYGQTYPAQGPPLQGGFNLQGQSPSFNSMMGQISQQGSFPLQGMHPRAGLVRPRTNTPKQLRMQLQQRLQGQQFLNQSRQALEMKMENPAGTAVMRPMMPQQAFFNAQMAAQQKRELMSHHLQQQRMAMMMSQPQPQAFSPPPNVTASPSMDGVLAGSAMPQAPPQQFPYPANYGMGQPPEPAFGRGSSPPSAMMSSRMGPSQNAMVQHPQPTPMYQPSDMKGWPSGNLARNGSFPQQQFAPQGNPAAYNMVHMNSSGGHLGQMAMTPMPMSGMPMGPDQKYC
HSP90 confirm: HSP90 inhibition, confirmation assay. shares compounds with HSP90 refold inh. rabbit reticulocyte lysate, luciferase refolding luminescence, 3 h. inhibition, % at 5.9 µM. hit rate 64% among 2,300. AID 1846; in the data active = inhibition above about 18%;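 also: 0% = vehicle wells and 100% = reference inhibitor wells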
luciferase ctr: counter-screen for HSP90 inhibitors: inhibitors of firefly luciferase; shares compounds with HSP90 refold inh; purified native firefly luciferase, luminescence; inhibition, % at 5.9 µM; hit rate 48% among 2,300; AID 1847;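 active = inhibition above the mean inhibition of all tested sample wells plus 3 SD, cut at about 10% in these data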;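 also: 0% = DMSO with luciferase and 100% = wells lacking luciferase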
The depositor's hits bear a star; ? = inconclusive; nt = not tested or not shown. A selection: hits, their analogues and other compounds. The true share with any hit is near 3.8%.

SMILES | Hsp70 act | NALP1 yeast inh | HSP90 refold inh | HSF1 activator | HSF1 inh | p-CIP stab down | HSP90 confirm | luciferase ctr
O=C(Cc1ccc([N+](=O)[O-])cc1)N/N=C/c1ccccc1F | nt | 4 | 0 | 15 | 6 | -12 | nt | nt
Cc1cc(C(=O)COC(=O)c2ccc(O)cc2)c(C)n1CC1CCCO1 (configuration not stated) | 0 | -3 | 32* | -21 | -11 | 3 | 39* | 43*
O=C(COc1ccc(F)cc1)Nc1ccccc1N1CCOCC1 | nt | nt | nt | 7 | -4 | nt | nt | nt
O=C(NCC(=O)N1CCN(S(=O)(=O)c2ccccc2C(F)(F)F)CC1)c1sc2ccccc2c1Cl | nt | nt | nt | 11 | 0 | nt | nt | nt
COc1ccc(OC)c(Cc2nnc(CCC(=O)NC3C4CC5CC(C4)CC3C5)o2)c1 (configuration not stated) | 0 | 20 | 18* | 5 | -6 | -2 | -7 | -6
O=C(Nc1ccc2oc(=O)ccc2c1)c1ccco1 | 0 | 7 | -1 | 20 | 10 | -2 | nt | nt
Cc1ccccc1N1C(=O)c2ccccc2C1O (configuration not stated) | nt | 20 | -1 | -5 | -7 | -1 | nt | nt
O=C(C(O)c1ccccc1)N1N=C(c2ccccc2)CC1(O)C(F)(F)F (configuration not stated) | nt | -17 | -1 | -2 | 2 | -9 | nt | nt
O=C(NC(=O)c1ccccc1)Nc1ccccc1 | nt | 4 | 64* | 46 | 27 | 2 | 59* | 47*
O=[N+]([O-])c1ccc(N=Nc2ncc[nH]2)cc1 | nt | 4 | 55* | -66 | -66* | -39 | 57* | -18
O=C(NCc1ccccc1)c1ccc[n+]([O-])c1 | nt | 0 | -1 | 7 | 4 | 1 | nt | nt
COCCCNC(=O)CCCn1c(=O)[nH]c2ccccc2c1=O | 0 | 7 | -2 | -14 | 3 | -4 | nt | nt
CC1(C)Cc2c(cnn2-c2cccc(F)c2)C(NC(=O)C2CCOCC2)C1 (configuration not stated) | nt | 5 | -3 | 8 | 3 | -137 | nt | nt
Nc1nnn(-c2ccccc2)c1-c1ccccc1 | nt | nt | nt | 4 | 2 | nt | nt | nt
O=c1nc(N/N=C/C=C/c2ccccc2)cn[nH]1 | nt | nt | 23* | 2 | -2 | 6 | 78* | 65*
CC1CCC(C(C)C)C(OCC(O)CNC(C)c2ccccc2)C1 (configuration not stated) | 0 | 20 | 3 | 3 | 3 | 4 | nt | nt
Cc1[nH]n(-c2ccccc2)c(=O)c1N=Nc1cccc(C(=O)O)c1 | nt | 10 | 23* | -41 | -31 | -8 | 66* | 78*
O=C(/C=C/c1ccc(Cl)cc1)N1CCN(c2c(Cl)cccc2[N+](=O)[O-])CC1 | 0 | 23 | 4 | 14 | -3 | 7 | nt | nt
CC1(C)CC(NC(=O)COc2ccccc2Cl)CC(C)(C)N1 | 0 | -6 | 33* | -68 | -65* | 7 | 37* | 45*
Cc1cc(NC(=O)CN2C(=O)NC(C)(c3ccccc3)C2=O)no1 (configuration not stated) | 0 | -2 | 8 | 0 | -7 | -27 | nt | nt
Cc1ccc2oc(/N=C(\N)NC(=O)C3CC3)nc2c1 | nt | 10 | 27* | 21 | 2 | 1 | 48* | 40*
Cc1ccc(C(=O)NCCSC(C)(C)C)cc1 | 0 | 11 | 19* | 45 | 23 | -7 | 31* | 24*
Cc1cccc[n+]1CC(=O)Nc1ccccc1 | nt | -1 | 1 | -6 | -5 | -9 | nt | nt
CC(C)(C)c1ccc(-c2cn(-c3ccc(Br)cc3)c3[n+]2CCCS3)cc1 | 0 | -4 | 1 | -11 | -7 | -29 | nt | nt
Cc1cc(C)nc(NC(=O)CCCC(=O)O)c1 | 0 | -4 | 0 | 9 | 0 | -14 | nt | nt
SMILES | Hsp70 act | NALP1 yeast inh | HSP90 refold inh | HSF1 activator | HSF1 inh | p-CIP stab down | HSP90 confirm | luciferase ctr
Cc1cc(C)c(C(=O)/C=C/c2ccc3c(c2)OCO3)c(=O)[nH]1 | 0 | 21 | 3 | 8 | 3 | 3 | nt | nt
Cc1c(C(=O)Nc2ccccc2)cn2c(nc3ccccc32)c1C#N | 0 | 20 | 35* | 36 | 12 | -6 | 2 | -2
N#C/C(=C\C=C\c1ccccc1)C(=O)N1CCCC1 | nt | 4 | 1 | 9 | 7 | -15 | nt | nt
O=[N+]([O-])c1cccnc1N/N=C/c1ccccc1O | 0 | 19 | 22* | -43 | -34 | -2 | 14 | -1
CN(C)S(=O)(=O)c1cccc(NC(=O)COC(=O)/C=C/c2ccc(Br)o2)c1 | nt | 13 | -2 | 3 | 5 | 7 | nt | nt
O=C(Nc1ccc2c(c1)OCCO2)c1ccc(Br)s1 | 0 | 33 | 12 | 44 | 8 | 4 | nt | nt
O=C(Oc1coc(CSc2ncccn2)cc1=O)c1ccccc1[N+](=O)[O-] | 0 | 7 | -2 | -7 | 1 | 6 | nt | nt
CN(C)c1cc(-c2cccc(C(F)(F)F)c2)oc(=O)c1Cl | nt | nt | nt | 8 | 3 | nt | nt | nt
COc1ccccc1NC(=O)CSc1nc2ccccc2cc1Cc1ccccc1 | 0 | -7 | 31* | 11 | 5 | -8 | 24* | -12
COc1ccc(NC(=O)O/N=C/c2c(C)nn(C(C)(C)C)c2C)cc1 | nt | 2 | 33* | -73 | -71* | -2 | 51* | 53*
Cc1ccccc1-c1nc(-c2ccccn2)no1 | -1 | 22 | 46* | -53 | ? | 1 | 86* | 82*
CCc1nnc(N/N=C/c2ccccc2Cl)n1N | 0 | 1 | 72* | 72* | 61 | -1 | 2 | -2
CCCc1nn(C)c(C(=O)Nc2cccc3ccccc23)c1Cl | -1 | 40 | -1 | 32 | 1 | -12 | nt | nt
Cc1cccc(N(O)C(=O)Nc2cccc(Cl)c2)c1 | nt | -1 | 26* | 29 | 2 | 4 | 62* | -17
COc1ccc(S(=O)(=O)N2CCC(C(=O)NCCc3ccccc3)CC2)cc1 | nt | -2 | 1 | 6 | -4 | -17 | nt | nt
O=C(Nc1ccc(N2CCCC(O)C2)cc1)c1snc2c(=O)[nH]cnc12 (configuration not stated) | 0 | 10 | 19* | 0 | 3 | -2 | 15 | -4
CCOC(=O)C1=C(COC(=O)c2cc(OC)c(OC)cc2[N+](=O)[O-])NC(=O)NC1C (configuration not stated) | nt | nt | nt | 3 | 1 | nt | nt | nt
Cc1c(O)ccc(/C=N/Nc2ncccc2[N+](=O)[O-])c1O | nt | 35 | 21* | 55* | 36 | 6 | 28* | 28*
C=CCNc1nc(-c2ccccc2)nc(-n2ccnc2)n1 | 0 | 2 | 2 | -4 | -7 | -10 | nt | nt
O=C(O)c1cccc(-n2c(O)c(C=C3N=c4ccccc4=N3)sc2=S)c1 | nt | -8 | 47* | -26 | -26 | -12 | 66* | -2
O=C1NC[C@@H](Cc2ccc(O)cc2)N(CCc2cccc3ccccc23)C1=O | nt | nt | nt | -21 | -9 | 1 | nt | nt
